Screening results: PubChem BioAssay, National Center for Advancing Translational Sciences (NCATS)
An excerpt weighted towards active compounds, which were near 3.9% of everything screened.
Tb PFK block: blocks T. brucei phosphofructokinase; Potency, µM (doses to about 57.5 µM), hits mostly inhibitors; T. brucei PFK, ADP-Glo luminescence; actives 0.17% (n = 330,000); further: nearly all actives have a fitted effect of over 60% in size
Target sequence (O15648 whole entry, looked up): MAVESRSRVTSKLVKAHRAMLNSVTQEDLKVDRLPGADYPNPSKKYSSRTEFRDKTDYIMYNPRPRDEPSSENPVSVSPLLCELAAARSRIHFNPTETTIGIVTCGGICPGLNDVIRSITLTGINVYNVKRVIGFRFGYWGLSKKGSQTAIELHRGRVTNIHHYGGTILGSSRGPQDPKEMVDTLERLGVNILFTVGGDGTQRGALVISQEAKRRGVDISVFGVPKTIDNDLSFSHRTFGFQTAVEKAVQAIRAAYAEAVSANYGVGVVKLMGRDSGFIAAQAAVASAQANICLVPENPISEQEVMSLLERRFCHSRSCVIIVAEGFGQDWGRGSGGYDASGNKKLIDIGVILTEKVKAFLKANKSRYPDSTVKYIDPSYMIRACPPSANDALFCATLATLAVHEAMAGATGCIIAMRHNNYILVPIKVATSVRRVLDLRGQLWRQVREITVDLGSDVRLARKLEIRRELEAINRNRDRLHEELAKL
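Activity is normalized to no-enzyme wells (full inhibition) and 1.25 nM enzyme wells (no inhibition). Reaction: 0.5 mM F6P, 0.1 mM ATP, 45 min RT, ADP-Glo luminescence; concentration-response curves fitted and classed by quality.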
BRCA1 expr act: BRCA1 expression activation. Potency, µM (titrated, usually from 46.1 µM), actives largely listed as activators. actives 1.1% (n = 380,000). MCF7-BRCA1-FFLuc reporter, luminescence, 48 h; response scale: scaled: vehicle 0%, 10 µM genistein 100%; further: nearly all actives have a fitted effect of over 80% in size
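Activators of BRCA1 expression were detected as increased firefly luciferase luminescence in engineered MCF7 cells after 48 h compound incubation. Signals were scaled to genistein 10 microM as full activation.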
VDR inh: inhibitors of human vitamin D receptor; VDR-SRC2-3 peptide fluorescence polarization, 2 h; AID 504847; actives 0.93% (n = 400,000); Potency, µM, usual class: inhibitors; P11473
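Compounds are added to VDR with labelled SRC2-3 coactivator peptide and held 2 h at room temperature. Inhibition of the VDR–peptide interaction is then read as a change in fluorescence polarization.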
PLK1 PBD inh: PLK1 (human) polo-box domain binding inhibition. P53350. AID 720504. Plk1 PBD binding of FITC phosphopeptide, fluorescence polarization. Potency, µM, actives largely listed as inhibitors. actives 2.8% (n = 360,000); further: series mostly up to about 57 µM; nearly all actives have a fitted effect of over 65% in size
Of the large screens only hits and unclear results are named; the others gave an inactive call. The call rests on the fitted dose curve; in most records, active means well fitted curve in the direction sought with a large enough effect; inconclusive means small, poorly fitted or top-dose-only effect, or another doubt; inactive means no such curve, though single readings can be large; an effect the other way counts as inactive or inconclusive.

O=C(/C=C/c1ccc(O)cc1)c1ccccc1O	VDR inh 5.6µM (no result: Tb PFK block, BRCA1 expr act, PLK1 PBD inh)
CCC(Sc1ncccc1C(=O)Oc1ccccc1Cl)C(=O)Nc1ccccc1OC (centres undefined)	none (no result: Tb PFK block, BRCA1 expr act, PLK1 PBD inh)
O=C(CSc1nnnn1-c1ccc(F)cc1)NC1CCCCC1	VDR inh inconclusive, PLK1 PBD inh 26.7µM
Cc1cc(N/N=C/c2cccc(Br)c2)nc2ccccc12	BRCA1 expr act inconclusive
COc1ccc(C2=CC3=C(Br)C(=O)C(C)(OC(=O)C4CCCC4)C(=O)C3=CO2)cc1 (centres undefined)	VDR inh inconclusive, PLK1 PBD inh 23.8µM
COc1ccccc1N(O)C1CC(=O)N(c2ccc(Br)cc2)C1=O (centres undefined)	VDR inh 50.1µM, PLK1 PBD inh 2.99µM
O=[N+]([O-])c1ccc(/C([O-])=C(/C(=S)Nc2ccccc2F)[n+]2ccccc2)cc1	none
CCOC(=O)c1sc(=S)n(C)c1NC(=O)c1ccc(OC)cc1	Tb PFK block inconclusive, VDR inh 50.1µM, PLK1 PBD inh 3.36µM
Cc1ccccc1S(=O)(=O)N1C(c2ccc(Cl)c(Cl)c2)CC=C(C(=O)O)C1c1cccc(Br)c1 (centres undefined)	PLK1 PBD inh 23.8µM (no result: Tb PFK block, BRCA1 expr act, VDR inh)
CCOC(=O)c1ccc(-n2ncc(C(=O)OCC)c2N)cc1	none
CC(C)(C)c1n[nH]c2c1CCCC2	PLK1 PBD inh 26.7µM
CC(=O)C[n+]1cccc(Br)c1	none (no result: Tb PFK block, VDR inh, PLK1 PBD inh)
CCn1c2ccccc2c2cc(NC(C)=O)ccc21	none
O=C(O)CCn1nnc(-c2ccccc2)n1	PLK1 PBD inh 21µM
COc1ccccc1NC(=O)CCC(=O)c1ccc(-c2ccccc2)cc1	VDR inh inconclusive, PLK1 PBD inh 30µM
COC(=O)c1ccc(CN(c2ccc(C)cc2)S(=O)(=O)c2ccc3c(c2)OCCO3)o1	PLK1 PBD inh 2.99µM
Cc1noc(C)c1S(=O)(=O)N1CCCCC1c1cc(C(=O)Nc2cccc3c2CCCC3)no1 (centres undefined)	none (no result: Tb PFK block, VDR inh)
O=C1N/C(=N\S(=O)(=O)c2ccccc2)S/C1=C\c1cc([N+](=O)[O-])ccc1O	VDR inh inconclusive
O=C(COc1ccccc1Cl)N(Cc1cccc(F)c1)C1CCS(=O)(=O)C1 (centres undefined)	none (no result: Tb PFK block, BRCA1 expr act, PLK1 PBD inh)
CCc1ccc(C(=O)NC(=S)Nc2ccc3c(c2)OCCO3)cc1	BRCA1 expr act 6.3µM
O=c1[nH][nH]c2c1[C@H](c1ccc(Cl)cc1)O[C@H](C1CCCC1)C2	PLK1 PBD inh inconclusive (no result: Tb PFK block, VDR inh)
CC1(C)Cc2c(cnn2-c2cccc(F)c2)C(NC(=O)CCN2CCCC2=O)C1 (centres undefined)	none
Cc1ccc(C2CC(=O)NC(SCCC(C)C)=C2C#N)cc1 (centres undefined)	PLK1 PBD inh 13.4µM
COC(=O)c1c(OC)cc2c(c1C)Oc1c(Cl)c(O)c(Cl)c(C)c1C(=O)O2	VDR inh 39.8µM (no result: Tb PFK block, BRCA1 expr act, PLK1 PBD inh)
Cc1cc(C)cc(-n2c(SCC(=O)N3CCc4ccccc43)nc3c([nH]c4ccccc43)c2=O)c1	none (no result: Tb PFK block, PLK1 PBD inh)
N#Cc1cc2c(nc1SCc1ccncc1)CCC2	BRCA1 expr act 11µM, PLK1 PBD inh inconclusive
Cc1cccc(C(=O)Nc2cccnc2Cl)c1	PLK1 PBD inh 8.44µM
Cc1cc(N/N=C/c2ccncc2)nc2ccccc12	BRCA1 expr act 5.6µM, PLK1 PBD inh inconclusive
CCOC(=O)c1sc(=S)n(C)c1NC(=O)c1ccccc1Cl	VDR inh inconclusive, PLK1 PBD inh 11.9µM
CC(NC(=O)C1CCN(c2nc3ccccc3nc2C(F)(F)F)CC1)c1ccccc1 (centres undefined)	none (no result: Tb PFK block, PLK1 PBD inh)
Nc1nc(SCC(=O)Nc2ccc(Cl)cn2)n[nH]1	PLK1 PBD inh 30µM
O=C(c1cc2cc(Br)ccc2o1)N1CCCC1	BRCA1 expr act inconclusive, VDR inh inconclusive, PLK1 PBD inh 26.7µM
Cc1ccc(-c2cc3ccccc3nc2N)cc1	BRCA1 expr act 10µM
CCCCCCC(=O)N(O)C1CC(=O)N(c2ccc(Br)cc2)C1=O (centres undefined)	VDR inh inconclusive, PLK1 PBD inh inconclusive
O=C(Nc1ccccc1N1CCN(C(=O)c2ccc(Cl)cc2)CC1)c1cc2ccccc2o1	PLK1 PBD inh 29.9µM
CC(=O)c1ccccc1OC(=O)COc1ccc([N+](=O)[O-])cc1	VDR inh inconclusive, PLK1 PBD inh 21.2µM
CCc1cc(Cn2nc(-c3ccccc3)cc2C(=O)NCc2cccs2)on1	none
Cc1ccc(OCC(=O)Nc2cc(C(=O)O)cc(C(=O)O)c2)cc1C	Tb PFK block inconclusive, VDR inh 18µM, PLK1 PBD inh 3µM
CCOc1ccc(N2CC(c3nc4ccccc4n3CCCOc3ccccc3)CC2=O)cc1 (centres undefined)	none (no result: Tb PFK block, BRCA1 expr act, PLK1 PBD inh)
Cc1ccc(N/N=C/c2cccnc2)cc1	BRCA1 expr act inconclusive
COC(=O)c1ccc(COC(=O)CCNS(=O)(=O)c2ccc(C)c(C)c2)cc1	none
CC(=O)Nc1ccc(NC2=CC(=O)c3ccccc3C2=O)cc1	none
FC(F)Sc1ccc(Nc2ncnc3nc[nH]c23)cc1	BRCA1 expr act 3.5µM
COc1cc(C(=S)N2CCCC2)cc(OC)c1OS(=O)(=O)c1ccc(NC(C)=O)cc1	VDR inh inconclusive, PLK1 PBD inh 12µM
CSCc1nnc(NC(=O)c2ccc(S(=O)(=O)N(CC(C)C)CC(C)C)cc2)o1	none (no result: BRCA1 expr act, VDR inh, PLK1 PBD inh)
O=C(c1cc2cc(Br)ccc2o1)N1CCOCC1	BRCA1 expr act inconclusive
CCCCCCCCC1=NCCc2c1[nH]c1ccccc21	VDR inh inconclusive, PLK1 PBD inh 24µM
Cc1ccc(S(=O)(=O)N2C[C@]3(O)C[C@@H]4C(=O)N(c5ccccc5)C(=O)[C@@H]4C[C@]3(OC(=O)NC3CCCC3)C2)cc1	PLK1 PBD inh inconclusive (no result: Tb PFK block, VDR inh)
S=C(Nc1ccc(Cl)cc1)Nc1ccc2c(c1)OCCO2	BRCA1 expr act 7.1µM
COc1cc(OC)c(C2CC(=O)N3CN(C)CSC3=C2C#N)cc1OC (centres undefined)	VDR inh inconclusive, PLK1 PBD inh 15µM
Cc1nc2cnc(Oc3ccccc3)nc2n(C)c1=O	none (no result: Tb PFK block, BRCA1 expr act, PLK1 PBD inh)
COc1ccc(C=CC(=O)c2ccc(OC)c(OC)c2O)cc1OC	VDR inh inconclusive (no result: Tb PFK block)
COc1ccc(C(=O)Nc2c(O)ccc3ccccc23)cc1OC	PLK1 PBD inh inconclusive (no result: Tb PFK block)
O=C(c1cc(-c2ccc(Cl)c(Cl)c2)on1)N1CCCCC1	BRCA1 expr act 4µM
CCOc1cc(C(=O)Nc2cccc(-c3nc4ccccc4o3)c2)cc(OCC)c1OCC	none (no result: Tb PFK block, BRCA1 expr act, PLK1 PBD inh)
COc1cc(C2CC(=O)N3CN(c4ccccc4C)CSC3=C2C#N)cc(OC)c1OC (centres undefined)	none (no result: BRCA1 expr act, VDR inh, PLK1 PBD inh)
O=C(CSc1ccc(-c2cccs2)nn1)N1CCCCCC1	BRCA1 expr act 12.6µM
O=C(c1ccco1)N1CCCN(C(=O)c2ccco2)CC1	VDR inh inconclusive, PLK1 PBD inh 18.9µM
OCCN1CCN(CC(O)COCCOc2ccc(Br)cc2)CC1 (centres undefined)	VDR inh 18µM, PLK1 PBD inh 11µM
C=CCN(CC=C)c1ccc(/C=C/c2ccnc3ccccc23)cc1	none (no result: Tb PFK block, VDR inh, PLK1 PBD inh)
COc1cc(CNC(=O)c2ccccc2NC(=O)C2=C(C)OCCS2)cc(OC)c1OC	none
CC(=O)Nc1ccc(NC(=O)Nc2ccc3c(c2)N(C)C(=O)CS3)cc1	none
CCC1CCCCN1C(=O)c1cc(-c2ccc(Cl)c(Cl)c2)on1 (centres undefined)	BRCA1 expr act 11µM
CC1CCc2c(sc(NS(=O)(=O)c3ccccc3)c2C(=O)OC(C)C)C1 (centres undefined)	VDR inh inconclusive, PLK1 PBD inh 16.8µM
COc1cccc(C(=O)Nc2nnc(Cc3ccc(OC)c(OC)c3)s2)c1	none
Cc1ccc(/C=C/C(=O)c2ccccc(=O)c2O)cc1C	VDR inh 45µM, PLK1 PBD inh 30µM
